Compounds with a hit are over-represented: about 7.6% of the library has one in this group of screens.
HCV NS3h FP: HCV NS3 helicase inhibitors, primary screen, biochemical, fluorescence polarization, ChemBridge library; NS3h Cy5-dT15 DNA binding; inhibition, % at 100 µM; hit rate 1.6% among 16,000; Hepatitis C virus NS3 helicase;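 active means inhibition above the average over every tested compound plus 3 SD, cut at about 40% in these data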
Cy5 interf NS3h: Cy5 fluorescence quenchers or enhancers, artefact control for HCV NS3 helicase inhibitor project, biochemical, ChemBridge library, Cy5 readout; fluorescence interference ratio at 100 µM; Cy5-dT15 DNA with NS3h, fluorescence interference; actives lie on both sides; signal over control mean, under 1 quenches; hit rate 6% among 16,000;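 active means compound fluorescence over control fluorescence at most 0.8, a quencher, or at least a set upper limit, an enhancer; inactive means ratio between 0.8 and the set upper limit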
Each line names hits and unclear results; the compound was inactive in the other large screens.

COc1ccc(C(=O)Nc2ccc3oc(-c4ccccc4Cl)nc3c2)cc1Br	none
CCN1C(=O)/C(=C\c2ccc(OCCOc3cccc(OC)c3)cc2)SC1=S	none
O=C(NC(Cc1ccccc1)C(=O)Nc1ccccc1)OCc1ccccc1 (stereo unspecified)	Cy5 interf NS3h 0.68
O=C(Nc1ccccc1C(=O)Nc1ccccn1)c1ccccc1F	none
CC(=O)Nc1ccc(C(=O)N2CC(C)CC(C)C2)cc1 (stereo unspecified)	Cy5 interf NS3h 0.69
COc1ccc(NC(=O)CN(c2ccc(OC)cc2)S(C)(=O)=O)cc1	none
O=C(NCCCN1CCOCC1)c1nn2c(c1Br)NC(c1cccs1)CC2C(F)(F)F (stereo unspecified)	Cy5 interf NS3h 0.71
CC(C)(C)N1C(=O)NC(=O)C(=Cc2ccc([N+](=O)[O-])s2)C1=O	none
CCN1C(=O)/C(=C\c2cccc(C(F)(F)F)c2)SC1=S	Cy5 interf NS3h 0.71
CC1=C(C(=O)Nc2ccc(C)c(Cl)c2)C(c2ccc(O)cc2)NC(=S)N1 (stereo unspecified)	none
O=C(Cc1ccccc1)Nc1ccc(-c2nc3ccccc3s2)c(O)c1	Cy5 interf NS3h 1.2
CSc1ccc(S(=O)(=O)N(CC(=O)Nc2cccc(Br)c2)c2ccc(C)cc2)cc1	none
CCOc1ccc2c(c1)C(C)=CC(C)(C)N2C(=O)CN1C(=O)CCC1=O	none
O=C1NC(=O)N(c2ccccc2)C(=O)/C1=C\c1ccccc1OCc1ccccc1F	none
CC1(C)CC(=O)c2cc(-c3ccccc3)n(-c3ccccc3)c2C1	none
CC(C(=O)NCc1ccco1)N1C(=O)c2ccccc2C1=O (stereo unspecified)	none
O=C(O)c1ccc2c(c1)C(=O)N(c1ccc(-c3nc4cc(N5C(=O)c6ccc(C(=O)O)cc6C5=O)ccc4[nH]3)cc1)C2=O	Cy5 interf NS3h 0.651
Cc1ccc(N2C(=O)NC(=O)/C(=C\c3ccc(Cl)cc3)C2=O)cc1	none
CC(=O)Nc1ccc(C(=O)Nc2ccc([N+](=O)[O-])cc2)cc1	Cy5 interf NS3h 0.742
CCCC(=O)N1CCN(c2ccc(C(=O)c3ccc(C)c(C)c3)cc2F)CC1	none
O=C(Nc1cc(C(F)(F)F)ccc1Cl)c1nn2c(c1Br)NC(c1cccs1)CC2C(F)(F)F (stereo unspecified)	none
COC(=O)C1=C(C)N=c2s/c(=C\c3cc(Br)c(OC)cc3OC)c(=O)n2C1c1ccccc1 (stereo unspecified)	none
O=C(Nc1cccc(Cl)c1)Nc1nnc(-c2ccc(Cl)cc2Cl)s1	Cy5 interf NS3h 0.75
O=C(Nc1ccccc1Cl)C1CN(S(=O)(=O)c2ccccc2)CCN1S(=O)(=O)c1ccccc1 (stereo unspecified)	Cy5 interf NS3h 1.36
O=C(NC(=S)Nc1ccc2oc(-c3ccc(Cl)cc3)nc2c1)c1ccccc1	none
CCN1C(=O)/C(=C\c2ccc(-c3ccc(C)c(Cl)c3)o2)SC1=S	none
O=C(Cc1cccc2c(S(=O)O)cccc12)NC(c1ccccc1)c1ccccc1	none
O=C1C=C(Nc2ccccc2)C(=O)N1c1ccccc1Cl	none
O=C(CSCC(=O)Nc1ccc([N+](=O)[O-])cc1)Nc1ccccc1	Cy5 interf NS3h 0.623
Cc1ccc(C(=O)c2ccc(N3CCN(C(=O)c4cccc(F)c4)CC3)c(F)c2)cc1C	none
C/C(=N/N=C1\NC(=O)C(CC(=O)Nc2ccc(C(=O)O)cc2)S1)c1ccc([N+](=O)[O-])cc1 (stereo unspecified)	none
COc1cc(/C=C2/SC(=S)N(CCC(=O)Nc3ccc(C(C)=O)cc3)C2=O)cc(OC)c1OC	Cy5 interf NS3h 0.63
O=C(Nc1ccc2oc(-c3ccncc3)nc2c1)c1ccccn1	Cy5 interf NS3h 1.2
O=C(Nc1ccc(F)cc1F)c1nn2c(c1Cl)NC(c1cccs1)CC2C(F)(F)F (stereo unspecified)	Cy5 interf NS3h 0.74
Cc1ccc(COc2ccccc2C=C2C(=O)NC(=S)NC2=O)cc1	none
Ic1cccc(/C=N\n2cnnc2)c1	none
COc1c(Cl)cc(C(=O)Nc2cccc(C(F)(F)F)c2)cc1Cl	Cy5 interf NS3h 0.53
O=C(Nc1ccc(Cl)cc1)Nc1nnc(-c2cccs2)s1	Cy5 interf NS3h 0.69
COc1cc(C2Nc3ccccc3C(=O)N2Cc2ccccc2)cc(OC)c1OC (stereo unspecified)	none
O=C(NC1C2CC3CC(C2)CC1C3)c1ccccc1Br (stereo unspecified)	none
COc1ccc2oc(-c3ccccc3)c(C(=O)Nc3nccs3)c2c1	none
COc1ccc(N2C(=O)/C(=C/c3ccc(-c4ccccc4[N+](=O)[O-])o3)SC2=S)cc1	none
COc1ccc(N(CC(=O)Nc2cc(C)cc(C)c2)S(C)(=O)=O)cc1Cl	none
COc1cc(OC)c(/C=C2\C(=O)NC(=O)N(c3cccc(C)c3)C2=O)cc1Br	none
CCc1c(C#N)c(N)nc(SCC(=O)c2ccc(-c3ccccc3)cc2)c1C#N	none
COc1ccc(S(=O)(=O)N2CCN(Cc3cccc(OC)c3)CC2)cc1	none
O=C(CCCOc1ccc(Cl)cc1Cl)Nc1ncn[nH]1	none
COc1ccc(CN2CCN(Cc3ccc(OC)c(OC)c3OC)CC2)cc1OC	none
Cc1ccc(-n2c(=O)c3c4c(sc3n3c(=S)[nH]nc23)CCCC4)cc1	none
O=S(=O)(c1ccccc1C(O)(c1ccccc1)c1ccccc1)c1ccccc1C(O)(c1ccccc1)c1ccccc1	Cy5 interf NS3h 0.765
